Results reported in PubChem BioAssay AID1159580 (chemical genetic matrix, 2015).
Hit rate of the full screen: of about 5,500 compounds, about 2,000 (36%) were called active. About 18% were inconclusive and are not listed. Cut-off read from the data, not from the text of the source: active = normalized growth mostly below about 0.91 (no sharp cut-off); inconclusive = no clear call, values can overlap the other calls; inactive = mostly above about 0.92. This is one part of the list.

Experiment: chemical genetic growth profiling, strain panel (AID 1159580);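 note: tested at 20 µM; growth read once vehicle control cultures reached saturation at 30 °C; 1 = growth at the plate median or of vehicle wells; lower values mean less growth of the strain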
Settings: growth OD

Measured: normalized growth

COc1cc2c(cc1OC)[C@@H]1C(=O)c3ccc4c(c3O[C@@H]1CO2)CC(C(C)C)O4 (stereo partly drawn)
inactive: S. cerevisiae deletion strains, locus YKL009W, strain mrt4, stronger effect = lower value 1.01 | S. cerevisiae deletion strains, locus YKL068W, stronger effect = lower value 0.999 | S. cerevisiae deletion strains, locus YKL085W, strain MDH1 (second series), stronger effect = lower value 0.999 | S. cerevisiae deletion strains, locus YKL085W, strain MDH1, stronger effect = lower value 0.999 | S. cerevisiae deletion strains, locus YKL160W, strain elf1, stronger effect = lower value 0.978 | S. cerevisiae deletion strains, locus YKL190W, strain CNB1, stronger effect = lower value 0.998 | S. cerevisiae deletion strains, locus YKR026C, strain gcn3, stronger effect = lower value 0.991 | S. cerevisiae deletion strains, locus YKR091W, strain srl3, stronger effect = lower value 0.997 | S. cerevisiae deletion strains, locus YLL001W, strain dnm1, stronger effect = lower value 0.943 | S. cerevisiae deletion strains, locus YLL026W, stronger effect = lower value 0.98 | S. cerevisiae deletion strains, locus YLL041C, strain sdh2, stronger effect = lower value 1 | S. cerevisiae deletion strains, locus YLR027C, strain aat2, stronger effect = lower value 0.935 | S. cerevisiae deletion strains, locus YLR039C, strain RIC1, stronger effect = lower value 0.849 | S. cerevisiae deletion strains, locus YLR058C, strain SHM2, stronger effect = lower value 0.987 | S. cerevisiae deletion strains, locus YLR102C, strain apc9, stronger effect = lower value 1.01 | S. cerevisiae deletion strains, locus YLR113W, strain HOG1, stronger effect = lower value 1.02 | S. cerevisiae deletion strains, locus YLR221C, strain rsa3, stronger effect = lower value 0.966 | S. cerevisiae deletion strains, locus YLR258W, strain gsy2, stronger effect = lower value 0.985 | S. cerevisiae deletion strains, locus YLR262C, strain YPT6 (second series), stronger effect = lower value 0.897 | S. cerevisiae deletion strains, locus YLR262C, strain YPT6, stronger effect = lower value 0.822 | S. cerevisiae deletion strains, locus YLR268W, strain sec22, stronger effect = lower value 0.976 | S. cerevisiae deletion strains, locus YLR320W, strain mms22, stronger effect = lower value 0.923 | S. cerevisiae deletion strains, locus YLR330W, strain CHS5, stronger effect = lower value 1 | S. cerevisiae deletion strains, locus YLR342W, strain FKS1 (second series), stronger effect = lower value 0.999 | S. cerevisiae deletion strains, locus YLR342W, strain FKS1, stronger effect = lower value 0.975 | S. cerevisiae deletion strains, locus YLR357W, strain rsc2, stronger effect = lower value 0.958 | S. cerevisiae deletion strains, locus YLR370C, strain arc18, stronger effect = lower value 0.984 | S. cerevisiae deletion strains, locus YLR371W, strain rom2, stronger effect = lower value 1 | S. cerevisiae deletion strains, locus YLR384C, strain iki3, stronger effect = lower value 0.981 | S. cerevisiae deletion strains, locus YLR418C, strain cdc73, stronger effect = lower value 0.921 | S. cerevisiae deletion strains, locus YML016C, strain PPZ1, stronger effect = lower value 1 | S. cerevisiae deletion strains, locus YML032C, strain rad52, stronger effect = lower value 1 | S. cerevisiae deletion strains, locus YML120C, strain ndi1, stronger effect = lower value 0.986 | S. cerevisiae deletion strains, locus YML124C, strain tub3, stronger effect = lower value 0.999 | S. cerevisiae deletion strains, locus YMR058W, strain fet3, stronger effect = lower value 0.983 | S. cerevisiae deletion strains, locus YMR078C, strain ctf18, stronger effect = lower value 0.996 | S. cerevisiae deletion strains, locus YMR125W, strain sto1, stronger effect = lower value 0.99 | S. cerevisiae deletion strains, locus YMR129W, stronger effect = lower value 0.979 | S. cerevisiae deletion strains, locus YMR205C, strain PFK2, stronger effect = lower value 0.924 | S. cerevisiae deletion strains, locus YMR223W, strain ubp8, stronger effect = lower value 1 | S. cerevisiae deletion strains, locus YMR231W, strain pep5, stronger effect = lower value 0.992 | S. cerevisiae deletion strains, locus YMR263W, strain SAP30, stronger effect = lower value 1 | S. cerevisiae deletion strains, locus YMR307W, strain GAS1, stronger effect = lower value 0.872 | S. cerevisiae deletion strains, locus YNL067W, strain RPL9B, stronger effect = lower value 0.993 | S. cerevisiae deletion strains, locus YNL071W, strain lat1, stronger effect = lower value 0.93 | S. cerevisiae deletion strains, locus YNL183C, strain NPR1, stronger effect = lower value 0.983 | S. cerevisiae deletion strains, locus YNL209W, strain ssb2, stronger effect = lower value 0.995 | S. cerevisiae deletion strains, locus YNL233W, strain BNI4, stronger effect = lower value 0.986 | S. cerevisiae deletion strains, locus YNL248C, strain rpa49, stronger effect = lower value 0.98 | S. cerevisiae deletion strains, locus YNL250W, strain rad50, stronger effect = lower value 1 | S. cerevisiae deletion strains, locus YNL271C, strain bni1, stronger effect = lower value 1.02 | S. cerevisiae deletion strains, locus YNL298W, strain CLA4, stronger effect = lower value 1.01 | S. cerevisiae deletion strains, locus YNL307C, strain MCK1, stronger effect = lower value 0.986 | S. cerevisiae deletion strains, locus YNL322C, strain KRE1 (second series), stronger effect = lower value 0.985 | S. cerevisiae deletion strains, locus YNR049C, strain mso1, stronger effect = lower value 0.997 | S. cerevisiae deletion strains, locus YNR052C, strain pop2, stronger effect = lower value 1.01 | S. cerevisiae deletion strains, locus YOL006C, strain TOP1, stronger effect = lower value 0.897 | S. cerevisiae deletion strains, locus YOL012C, strain htz1 1.16 | S. cerevisiae deletion strains, locus YOL147C, strain pex11, stronger effect = lower value 0.999 | S. cerevisiae deletion strains, locus YOR001W, strain rrp6, stronger effect = lower value 0.966 | S. cerevisiae deletion strains, locus YOR061W, strain CKA2, stronger effect = lower value 0.998 | S. cerevisiae deletion strains, locus YOR069W, strain VPS5, stronger effect = lower value 1.01 | S. cerevisiae deletion strains, locus YOR070C, strain gyp1, stronger effect = lower value 0.961 | S. cerevisiae deletion strains, locus YOR080W, strain dia2, stronger effect = lower value 0.974 | S. cerevisiae deletion strains, locus YOR083W, strain WHI5, stronger effect = lower value 0.98 | S. cerevisiae deletion strains, locus YOR106W, strain vam3, stronger effect = lower value 1.02 | S. cerevisiae deletion strains, locus YOR136W, strain idh2, stronger effect = lower value 1 | S. cerevisiae deletion strains, locus YOR144C, strain elg1, stronger effect = lower value 0.992 | S. cerevisiae deletion strains, locus YOR184W, strain ser1, stronger effect = lower value 0.925 | S. cerevisiae deletion strains, locus YOR231W, strain MKK1, stronger effect = lower value 1.05 | S. cerevisiae deletion strains, locus YOR265W, strain rbl2, stronger effect = lower value 0.989 | S. cerevisiae deletion strains, locus YOR270C, strain vph1, stronger effect = lower value 0.939 | S. cerevisiae deletion strains, locus YOR290C, strain snf2, stronger effect = lower value 0.989 | S. cerevisiae deletion strains, locus YOR316C, strain cot1, stronger effect = lower value 0.999 | S. cerevisiae deletion strains, locus YPL051W, strain arl3, stronger effect = lower value 0.941 | S. cerevisiae deletion strains, locus YPL055C, strain LGE1, stronger effect = lower value 0.929 | S. cerevisiae deletion strains, locus YPL078C, strain atp4, stronger effect = lower value 0.982 | S. cerevisiae deletion strains, locus YPL106C, strain sse1, stronger effect = lower value 1 | S. cerevisiae deletion strains, locus YPL240C, strain hsp82, stronger effect = lower value 1.01 | S. cerevisiae deletion strains, locus YPL241C, strain CIN2, stronger effect = lower value 1 | S. cerevisiae deletion strains, locus YPL256C, strain CLN2, stronger effect = lower value 1.05 | S. cerevisiae deletion strains, locus YPR119W, strain clb2, stronger effect = lower value 1 | S. cerevisiae deletion strains, locus YPR141C, strain kar3, stronger effect = lower value 1 | S. cerevisiae deletion strains, locus YPR163C, strain tif3, stronger effect = lower value 1.01 | S. cerevisiae deletion strains, locus YPR167C, strain met16, stronger effect = lower value 1 | S. cerevisiae deletion strains, strain wtn01, stronger effect = lower value 1.01 | S. cerevisiae strains, strain wild type, stronger effect = lower value 0.987
active: S. cerevisiae deletion strains, locus YKR001C, strain vps1, stronger effect = lower value 0.849
